Holding throughout (experiment): PBM binding z-score (relative to random genomic background probes); higher = stronger binding; sequences stand for … in GC…GCGATTGACAGCGTAGAATGAAGG
In assay [1] the test system is RARb homodimer (NR concentration 270 nM). In a few lines: (§1)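 Binding z-scores take random background probes as their reference. They come from custom Agilent 4×180K protein-binding microarrays incubated 1 h with ligand-free nuclear receptor dimers, with antibodies against each partner (one per run) detecting binding. Scanned fluorescence was regression-normalized.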

The test system of assay [2] is RARg:RXRa (NR concentration 270 nM, RXRa partner concentration 90 nM). In a few lines:
as §1

For assay [3], the system named is RARg homodimer (NR concentration 270 nM). The procedure, abridged:
as §1

Assay [4] relates to RXRa DBDmut IVT, anti-RXR (DBD mutation: RXRa K156A/R161A, NR concentration 90 nM). The procedure, abridged:
as §1

Assay [5] concerns RXRa homodimer (NR concentration 180 nM). In a few lines:
as §1

In assay [6] the test system is THRa:RXRa (NR concentration 90 nM, RXRa partner concentration 90 nM). The procedure, abridged: as §1
For assay [7], the system named is THRa homodimer (NR concentration 90 nM). The procedure, abridged:
as §1

The subject of assay [8] is VDR homodimer (NR concentration 270 nM). In a few lines:
as §1

Regarding GGAACGAGGGCAACGTTGATAGCATCTGTCGACG, the PBM binding z-score stood at 0.961 in assay [1]; 1.37 in assay [2]; 1.79 in assay [3]; 1.56 in assay [4]; 0.986 in assay [5]; 0.981 in assay [6]. Besides, the values for the PBM binding z-score in assay [7] and in assay [8] were -0.186 and -0.00307, respectively.

For the sequence ATCGAAAGGTCGACGAGGTGAGTCTACACCGTTT, the PBM binding z-score in assay [1] was 3.08; in assay [2], 4.01; in assay [3] it was 3.95; in assay [4] it was 1.04; in assay [5] it was 4.04; in assay [6] it was 3.99. Besides, the figures for the PBM binding z-score in assay [7] and in assay [8] were 1.04 and 0.956, respectively.

As to CAAACTAGGTCACGAAAGGTCCAAGTCGAATGAC, the PBM binding z-score in assay [1] turned out to be 3.73; in assay [2], 5.23; in assay [3], 5.73; in assay [4], 1.55; in assay [5] it was 4.45; in assay [6], 3.87. In addition, the PBM binding z-score came out at 1.39 in assay [7] and 1.55 in assay [8].

Turning to TCTAGTTGGTCACGGAGGTAACACACGACGGGTA, the PBM binding z-score in assay [1] stood at 1.39; in assay [2] it was 1.24; in assay [3] it was 1.7; in assay [4] it was 0.681; in assay [5], 1.04; in assay [6], 1.12. For the same sequence, the PBM binding z-score in assay [7] was 0.797; in assay [8] it was 0.198.

With TCATATAGGTAATTGCTAGGTGAAAGTCCGATCT, the PBM binding z-score in assay [1] came to 0.402; in assay [2], 0.393; in assay [3], 0.128; in assay [4], 1.47; in assay [5], 0.589; in assay [6], 1.44. The PBM binding z-score in assay [7] was found to be 0.689; in assay [8], 0.282.

For the sequence TAGCCTAGGTTATTCAGGGGCCAGTATAGAAAGC, the PBM binding z-score in assay [1] is 0.985; in assay [2], 3.15; in assay [3] it was 0.714; in assay [4], -0.074; in assay [5], 0.459; in assay [6], 1.93. Besides, the PBM binding z-score in assay [7] was -0.239; in assay [8] it was -0.459.

On to TCTATTAGTTGAAGGACAACCGACGAGTCCGTTT, for which the PBM binding z-score was found to be 0.756 in assay [1]; 0.368 in assay [2]; 0.728 in assay [3]; 2.05 in assay [4]; 0.435 in assay [5]; 0.552 in assay [6]. Further, the PBM binding z-score was 0.684 in assay [7] and 1.62 in assay [8].

For ATCTGTAGGTAAGACTCAGTTCAGTGAAGAACGC, the PBM binding z-score was 0.419 in assay [1]; 0.15 in assay [2]; -0.0533 in assay [3]; 0.0968 in assay [4]; 0.114 in assay [5]; 0.687 in assay [6]. For the same sequence, the PBM binding z-score was 0.0437 in assay [7] and 0.939 in assay [8].

As to CCGACTGGGCCATCAGGTCATTGATATCAACGTT, the PBM binding z-score in assay [1] worked out at 2.62; in assay [2] it was 2.06; in assay [3] it was 1.8; in assay [4], 0.194; in assay [5], 1.38; in assay [6], 3.17. For the same sequence, the figures for the PBM binding z-score in assay [7] and in assay [8] were 2.95 and 1.67, respectively.

CCTCGGGGGACAACAGGAGGTCAGAGCTGCCAGA: the PBM binding z-score was 3.75 in assay [1]; 4.66 in assay [2]; 4.32 in assay [3]; 0.347 in assay [4]; 2.89 in assay [5]; 3.22 in assay [6]. The PBM binding z-score in assay [7] worked out at 1.07; in assay [8], 1.19.

Turning to TTACCAAGGTGAAAGGTCGATGATGCACGCCTTG, the PBM binding z-score in assay [1] was 2.3; in assay [2] it was 3.83; in assay [3], 2.15; in assay [4], -0.254; in assay [5], 4.5; in assay [6], 3.04. In addition, the values for the PBM binding z-score in assay [7] and in assay [8] were 0.568 and 0.119, respectively.

For the sequence GTACCAAAGTGAATAGGTCGTTGATGAGTAGGCG, the PBM binding z-score is 0.226 in assay [1]; 0.205 in assay [2]; 0.383 in assay [3]; -0.282 in assay [4]; 0.584 in assay [5]; -0.048 in assay [6]. Moreover, the PBM binding z-score in assay [7] was -0.733; in assay [8], -0.0624.

Regarding AGAACGAGGGCAATGACTTGATAGCACGGGTGGC, the PBM binding z-score in assay [1] came out at 1.08; in assay [2], 1.18; in assay [3], 1.67; in assay [4], 1.64; in assay [5], 1.08; in assay [6], 0.826. Also, the PBM binding z-score worked out at 0.042 in assay [7] and 0.435 in assay [8].

Take CCTACGGGGCCATCAGGTCATTGATATCAACGTT: the PBM binding z-score in assay [1] stood at 3.1; in assay [2] it was 3.1; in assay [3], 2.83; in assay [4], 0.971; in assay [5], 2.02; in assay [6] it was 3.6. The PBM binding z-score came to 2.97 in assay [7] and 2.45 in assay [8].

Values taken from the supplement of paper PMC6555819.
